Screens: PubChem BioAssay, several laboratories
BoNT-A LC inh2: inhibitors of Botulinum neurotoxin A light chain protease | multiplex microsphere protease substrate cleavage, flow cytometry | inhibition, % at 10 µM | 0.17% of 360,000 active | AID 588499; note: plate controls were buffer without enzyme for full effect and enzyme alone for no effect
Anthrax LF inh2: blocks Bacillus anthracis lethal factor protease | multiplex microsphere protease cleavage assay, LF | 0.12% of 360,000 active | inhibition, % at 10 µM; note: plate controls were buffer without enzyme for full effect and enzyme alone for no effect
Target sequence (P15917 whole entry, looked up): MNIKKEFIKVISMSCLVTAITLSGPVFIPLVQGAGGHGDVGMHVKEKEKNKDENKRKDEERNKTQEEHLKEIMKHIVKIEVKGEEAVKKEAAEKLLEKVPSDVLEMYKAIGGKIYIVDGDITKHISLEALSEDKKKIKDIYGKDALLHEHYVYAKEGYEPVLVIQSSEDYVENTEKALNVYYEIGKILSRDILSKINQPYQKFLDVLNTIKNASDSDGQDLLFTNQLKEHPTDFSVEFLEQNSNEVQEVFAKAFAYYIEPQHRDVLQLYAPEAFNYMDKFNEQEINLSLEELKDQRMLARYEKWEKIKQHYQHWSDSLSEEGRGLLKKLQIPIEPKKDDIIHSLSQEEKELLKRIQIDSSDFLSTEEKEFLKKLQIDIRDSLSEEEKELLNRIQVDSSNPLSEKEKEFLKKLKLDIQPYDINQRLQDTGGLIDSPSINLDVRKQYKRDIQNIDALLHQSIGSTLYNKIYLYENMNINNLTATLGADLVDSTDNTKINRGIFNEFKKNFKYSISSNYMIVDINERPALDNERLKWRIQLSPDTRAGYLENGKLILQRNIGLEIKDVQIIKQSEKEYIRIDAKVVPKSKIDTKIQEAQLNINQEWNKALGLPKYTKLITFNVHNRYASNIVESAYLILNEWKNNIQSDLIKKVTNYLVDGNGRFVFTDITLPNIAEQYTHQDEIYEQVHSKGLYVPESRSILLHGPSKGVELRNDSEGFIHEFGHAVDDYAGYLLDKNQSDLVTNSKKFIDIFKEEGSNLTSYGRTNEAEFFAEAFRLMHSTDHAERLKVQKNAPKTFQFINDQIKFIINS
BoNT-F LC inh: blocks Botulinum neurotoxin F light chain protease | 0.22% of 360,000 active | inhibition, % at 10 µM | Multiplex microsphere protease cleavage assay, flow cytometry; in the data active = inhibition above about 35%, passing the limit was not always enough; inconclusive = no clear call, values can overlap the other calls; note: plate controls were buffer without enzyme for full effect and enzyme alone for no effect
Bead autofluor: flagged as autofluorescent in microsphere protease counterscreen; 3.1% of 360,000 active; fluorescence intensity (concentration not given with the values); compound autofluorescence counterscreen, microsphere flow cytometry; hits give high values; in the data active = fluorescence intensity above about 16000; inconclusive = no clear call, values can overlap the other calls
PriA SSB inh: inhibitors of Klebsiella pneumoniae PriA binding to SSB C-terminal tail; AlphaScreen SSBct-PriA binding, biotinylated peptide; inhibition, % at 33 µM; 0.6% of 430,000 active; in the data active = inhibition mostly above about 37%, no sharp cut-off; inactive = mostly below about 20%;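 note: plate controls were negative control peptide for no effect and reference peptide for full effect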
* marks the source's active call; other numbers are inactive results; ? = inconclusive; · = no result given. Only some compounds are listed: those with a hit (about 3.1% of all), similar ones and a draw of the others. Cut-off read from the data, not from the text of the source, unless noted: active = inhibition above about 30%; inconclusive = no clear call, values can overlap the other calls; inactive = below that.

SMILES	BoNT-A LC inh2	Anthrax LF inh2	BoNT-F LC inh	Bead autofluor	PriA SSB inh
CS(=O)(=O)c1ccccc1-c1nnc(NC(=O)c2nc3ccccc3s2)o1	·	·	·	·	-18
CN(CCC#N)C(=O)COc1ccc(Br)cc1Cl	0	1	-1	4401	-4
CCn1nnc2c(N3CCN(CC(=O)Nc4ccc(C(C)=O)cc4)CC3)ncnc21	·	·	·	·	0
COc1cccc(-c2nnc3n2N=C(C(C)(C)C)CS3)c1	0	2	-2	23357*	-10
CCCCN1C(=O)c2ccccc2C1C(=O)NC1CCCC1 (configuration not stated)	2	-1	2	22700*	-3
CC(=O)c1cccc(Oc2cc(NN3CCCCC3)c([N+](=O)[O-])cc2[N+](=O)[O-])c1	0	-1	-4	4072	45*
COc1ccccc1N1CCN(c2cc(=O)n(-c3ccc(Cl)cc3)c(=O)[nH]2)CC1	0	1	-1	6067	-9
O=C(Nc1ccccc1Cc1nc(-c2cccs2)no1)c1cc(C2CC2)on1	·	·	·	·	-2
CCCc1ccc(OCc2ccc(C(=O)OC)o2)c(OC)c1	1	-2	1	23181*	-42
CC1(C)OC(=O)CC1C(=O)Nc1nc(-c2ccccn2)cs1 (configuration not stated)	·	·	·	·	104*
CCOC(=O)N1CCN(C(=O)C2CCC(=O)N2C(C)C)CC1 (configuration not stated)	4	0	1	22385*	-5
Cc1nc2ccccc2n1C1CC(=O)N(Cc2ccccc2)C1=O (configuration not stated)	-2	-3	-4	23623*	3
CCOC(=O)c1cnn(-c2cccc(Cl)c2)c1N	-2	-3	-4	16767*	-7
O=C(CC1CC2CCC1C2)Nc1nc(-c2ccccn2)cs1 (configuration not stated)	6	-1	-24	3904	7
O=c1ccnc(SCn2nnc3ccccc3c2=O)[nH]1	3	-1	3	21117*	-9
CC(=O)c1cccc(NC(=O)c2onc(C)c2Cl)c1	0	2	0	5061	115*
CC(=O)c1ccc(S(=O)(=O)N2CCC(Oc3ncccc3Br)CC2)cc1	·	·	·	·	-11
Cc1ccc(C(=O)n2cc(CCN3CCS(=O)(=O)CC3)c3ccccc32)cc1	0	-3	1	16475*	-1
CC(C)(C)c1ccc(C(=O)Nc2ccc(S(C)(=O)=O)cc2)cc1	·	·	·	·	0
CCOC(=O)N1CCC[C@H](Cc2nc(C3CC3)no2)C1	·	·	·	·	-15
CN(C)CC1(c2ccccc2)CCCC1	-2	-1	-4	17486*	-7
CCOc1ccc(C(=O)Nc2nnc(C)s2)cc1OCC	?	-5	4	20767*	-5
COc1ccc(CCC(=O)N(Cc2ccoc2)Cc2cccs2)cc1	·	·	·	·	-5
COc1ccc(-c2ccc(/C=C3\SC(=S)N(C(C(=O)O)c4ccccc4)C3=O)o2)cc1 (configuration not stated)	·	·	·	·	5
CC(C)(O)C1=NOC(c2ccccc2)C1 (configuration not stated)	0	-3	1	16732*	-6
SMILES	BoNT-A LC inh2	Anthrax LF inh2	BoNT-F LC inh	Bead autofluor	PriA SSB inh
CCCCN(C(=O)Nc1ccc(Cl)cc1)C1CCN(C(C)=O)CC1	5	1	7	17864*	-2
Cc1cc(NC(=O)CSc2nnc(-c3ccco3)n2Cc2ccccc2)no1	-1	4	-13	3763	-7
COc1ccc(OCC(=O)NCC(c2cccn2C)N2CCc3ccccc3C2)cc1 (configuration not stated)	·	·	·	·	16
Fc1ccc(NN=Cc2cccnc2)c(F)c1	·	·	·	·	0
CCc1c(C)sc2nc(C(C)C)nc(SCC(=O)N3CCc4ccccc4C3)c12	·	·	·	·	-1
O=c1[nH]cccc1-c1noc(C2CN(S(=O)(=O)c3ccc4c(c3)CCCC4)C2)n1	·	·	·	·	8
CCCc1ccc(Oc2cc(N3CCOCC3)nc(-c3ccccc3)n2)cc1	1	-2	-1	23308*	-11
CCOC(=O)C1=C(C)NC(C)=C(C(=O)OCC)C1c1ccc(O)cc1	0	-2	-8	2441	-2
Cc1ccc(OCC(=O)N/N=C2\CCOc3c(C)cccc32)cc1	2	0	-1	22762*	·
NC(=O)[C@@H]1CCCNc2c(I)cc([N+](=O)[O-])cc2C(=O)N[C@@H](CO)C(=O)N[C@@H](Cc2ccc(O)cc2)C(=O)N1	-1	-1	0	4171	2
COc1ccccc1-n1c(C)nnc1SCC(=O)Nc1cc(C)cc(C)c1	0	-2	0	23628*	3
CCOC(=O)c1nn(-c2ccc(C)cc2)c(=O)c2c(NC(=O)c3cc4ccccc4oc3=O)scc12	·	·	·	·	8
Cc1cccc2sc(N(CCN(C)C)C(=O)c3cc(Cl)sc3Cl)nc12	0	1	6	8680	26
CC1=C(C(=O)Nc2ccccc2)C(c2ccc(C)cc2)N=C(Nc2nc3ccccc3o2)N1 (configuration not stated)	-2	-2	-2	23563*	-15
O=C(c1ccc2ccccc2c1)N1CCN(c2ccccc2)CC1	?	-1	-1	19676*	1
O=C(CCl)Nc1cc(-c2ccccc2)nn1-c1ccccc1	1	-5	4	9485	-9
COc1ccc(C)cc1S(=O)(=O)NC[C@H]1CCS(=O)(=O)C1	·	·	·	·	1
CCSc1nc(N2CCOCC2)c2cnn(CCNC(=O)c3cc(-c4cccs4)[nH]n3)c2n1	·	·	·	·	12
Cc1nnc(SCC(=O)NCc2ccco2)n1-c1ccc(F)cc1	-1	0	-2	4155	-2
Cc1nnc(-c2cccc(Br)c2)c2cn(-c3ccccc3Cl)nc12	2	-14	14	26146*	-25
O=C(N1CCOCC1)C(F)(F)C(F)(F)C(F)(F)C(F)(F)C(=O)N1CCOCC1	?	0	0	20612*	-18
COc1ccc(CCNC(=O)NC2CCC(Oc3cnccn3)CC2)cc1 (configuration not stated)	·	·	·	·	-21
O=C(NCCNC(=O)c1ccccc1)c1ccccc1	1	1	3	4755	6
COc1ccc(-c2nnn(CCC(=O)O)n2)cc1	0	2	8	11209	-19
Cc1ccc(NC(=O)c2ccccc2)c([N+](=O)[O-])c1	·	·	·	·	57*
COc1ccc(C(=O)Nc2cc(C)nn2-c2nc3c(cnn3-c3ccc(C)cc3)c(=O)[nH]2)cc1	·	·	·	·	0
O=C(CC(c1ccccc1)c1ccccc1)Nc1cc(N2CCCCC2)ncn1	·	·	·	·	2
C#CCOC(=O)Nc1cccn(Cc2c(Cl)cccc2Cl)c1=O	-3	-5	-3	16958*	-2
CCOc1ccccc1-c1nc(-c2cc3ccc(C)cc3[nH]c2=O)no1	2	0	5	16326*	-6
CN1CCN(c2ccccc2NC(=O)c2cccc([N+](=O)[O-])c2)CC1	0	-16	-33	3821	-15
